esBAF inh = Bmi1 luciferase reporter increase in mESCs, primary screen, esBAF inhibitor project, mouse ES cells, Bmi1 luciferase knock-in, single point; 24 h; 100% = twice the neutral-well signal; reporter increase, % at 12.5 µM; hit rate 2% among 350,000; AID 602393, 2012; in the data active = activation above about 40%;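 also: a rise in the Bmi1 reporter signal indicates esBAF inhibition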
CDK5 p35 inh = inhibitors of human CDK5/p35 kinase, primary screen, biochemical, single concentration | inhibition, % at 10 µM | Cyclin-dependent kinase 5 (Homo sapiens) + Cyclin-dependent kinase 5 activator 1 (Homo … | hit rate 0.01% among 330,000 | Recombinant CDK5/p35, ADP-Glo luminescence, 60 min | AID 488839, 2010;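 active = highest replicate inhibition of at least 50% and at least 75% of replicates reaching 50%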
Target sequence (Q00535 whole entry, looked up): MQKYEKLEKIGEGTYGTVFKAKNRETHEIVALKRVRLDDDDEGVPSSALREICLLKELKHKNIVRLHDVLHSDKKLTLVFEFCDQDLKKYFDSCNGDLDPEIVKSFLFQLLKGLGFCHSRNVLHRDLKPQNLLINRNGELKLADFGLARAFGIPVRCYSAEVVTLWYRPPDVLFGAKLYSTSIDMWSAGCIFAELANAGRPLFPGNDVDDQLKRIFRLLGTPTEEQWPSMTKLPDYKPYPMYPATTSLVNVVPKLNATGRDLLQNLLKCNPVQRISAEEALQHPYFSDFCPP
Target sequence (Q15078 whole entry, looked up): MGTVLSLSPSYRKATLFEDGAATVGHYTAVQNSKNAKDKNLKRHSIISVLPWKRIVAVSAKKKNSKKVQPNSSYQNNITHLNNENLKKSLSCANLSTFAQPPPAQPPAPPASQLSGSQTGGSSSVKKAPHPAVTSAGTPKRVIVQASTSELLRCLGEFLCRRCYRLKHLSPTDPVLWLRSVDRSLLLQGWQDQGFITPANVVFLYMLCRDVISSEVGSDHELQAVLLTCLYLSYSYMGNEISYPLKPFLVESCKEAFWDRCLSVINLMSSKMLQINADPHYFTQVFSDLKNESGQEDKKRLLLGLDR
DYRK1A inh = rat Dyrk1A kinase inhibitors, primary screen, biochemical, single point, plate reader. AID 504441, 2011. inhibition, % at 12.5 µM. ADP-Glo luminescence, NFATc1 peptide. hit rate 0.43% among 310,000; in the data active = inhibition above about 50%
Rtt109 HAT inh = inhibitors of C. albicans Rtt109/Vps75 HAT, primary screen, biochemical, ThioGlo CoA-SH fluorescence, plate reader | purified Rtt109/Vps75, 4 h | hit rate 0.16% among 330,000 | AID 540336, 2011 | inhibition, % at 34.9 µM;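 active = inhibition of at least 50% in every replicate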
SMARCA2 activ = SMARCA2 (BRM) function activators, primary screen, cell-based, luminescence, high throughput | MG213 cells, MMTV-luciferase reporter, dexamethasone, overnight | activation, % at 9.1 µM | hit rate 1% among 370,000 | AID 652017, 2013; in the data active = activation above about 7.8%
dFosB activator = activators of delta FosB homodimer, primary screen, biochemical, fluorescence polarization, TAMRA-CDK5 oligo, single point; Protein FosB (Mus musculus), P13346; purified delta FosB; percent of positive-control signal above neutral wells; activation, % at 25 µM; hit rate 0.99% among 340,000; AID 493131, 2011;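 active = mean activation above about 17%, with every replicate also reaching it, limit read from the data, passing the limit was not always enough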
Of the large screens only hits and unclear results are named; the others gave an inactive call; ! = a repeat was not active. Compounds with a hit are over-represented: about 3.2% of the library has one in this group of screens.

CCOc1ccc(CNC(=O)Nc2ccccc2)cc1	esBAF inh 47.4
COc1cccc(N/N=C/c2cccc(Br)c2O)c1	esBAF inh 53
Cc1occc1C(=O)N/N=C/C=C/c1ccccc1	SMARCA2 activ 7.9 (no result: esBAF inh)
O=C(NC(=S)NC1CCCCC1)c1ccccc1	esBAF inh 45
CCCCNc1ncnc2c1cnn2Cc1ccc(Cl)cc1	none
CC=Cc1ccc2n(c1=O)C[C@@H]1[C@@H](CO)[C@H](C(=O)NCCc3ccncc3)[C@H]2N1CCC(F)(F)F (mixture of isomers)	none (no result: CDK5 p35 inh, DYRK1A inh, Rtt109 HAT inh, SMARCA2 activ, dFosB activator)
COc1ccc(Nc2cc(C)nc3ccccc23)cc1	none
COc1ccc2cc(CCNC(=O)c3cccs3)c(=O)[nH]c2c1	esBAF inh 72
CCS(=O)(=O)NCC[C@H]1CC[C@H](NC(=O)C2CCOCC2)[C@H](CO)O1	none (no result: CDK5 p35 inh, DYRK1A inh, Rtt109 HAT inh, SMARCA2 activ, dFosB activator)
O=C(NC1CCCCC1)C(=O)c1c[nH]c2ccccc12	esBAF inh 45
COc1ccc(CNC(=O)COC(=O)c2ccc(S(=O)(=O)N3CCOCC3)cc2)cc1	none (no result: DYRK1A inh)
Cc1ccc(S(=O)(=O)Nc2cccc(-c3ccc(N4CCCCCC4)nn3)c2)cc1C	esBAF inh 46
COC(=O)C1CCN(C(=O)C2CC(=O)N(c3ccc(C)c(Cl)c3)C2)CC1 (stereo unspecified)	esBAF inh 56
CCCCNC(=S)Nc1ccc2nc(N3CCN(CC)CC3)cc(C)c2c1	none
C[C@H](CO)N1C[C@H](C)[C@H](CN(C)C(=O)c2ccncc2)Oc2cc(C3=CCCCC3)ccc2S1(=O)=O	none (no result: CDK5 p35 inh, DYRK1A inh, Rtt109 HAT inh, SMARCA2 activ, dFosB activator)
COc1ccc(C(=O)O/N=C(\N)c2cccc(C)c2)cc1OC	esBAF inh 69
O=c1c2ccccc2nc2c3ccccc3cnn12	esBAF inh 74
COc1ccc(-c2cc(C(=O)NC3CCCCC3)no2)cc1OC	none
C[C@H]1CN([C@@H](C)CO)C(=O)c2cccc(NS(C)(=O)=O)c2O[C@@H]1CN(C)CC1CC1	none (no result: CDK5 p35 inh, DYRK1A inh, Rtt109 HAT inh, SMARCA2 activ, dFosB activator)
Cc1ccc(NC(=S)c2ccccc2)cc1	esBAF inh 67.8
Cc1ccc(/C=N/NC(=O)c2nnn(-c3nonc3N)c2CN(C)C2CCCCC2)cc1	none
Cc1c(CC(C)C)nc(N)c(C#N)c1-c1ccccc1	esBAF inh 87
O=C(N/N=C/c1ccc(OC(=O)c2cccc(Br)c2)cc1)c1cccnc1	dFosB activator 27
CCCNC(=O)[C@H]1[C@H](CO)[C@H]2Cn3c(cccc3=O)[C@@H]1N2C(=O)C1CCC1	none (no result: CDK5 p35 inh, DYRK1A inh, Rtt109 HAT inh, SMARCA2 activ, dFosB activator)
CC(C)NC(=O)N1[C@@H](CO)[C@H](c2ccccc2)[C@@H]1CNC(=O)CN(C)C	none (no result: CDK5 p35 inh, DYRK1A inh, Rtt109 HAT inh, SMARCA2 activ, dFosB activator)
CCOc1ccc2nc(SC(C)C(N)=O)[nH]c2c1 (stereo unspecified)	SMARCA2 activ 7.9
CCOc1ccc(N2Nc3n[nH]c(N)c3N2)cc1	none
CCC(=O)N1C[C@H](O)COC[C@H]2O[C@H](CC(=O)NCC3CCCCC3)CC[C@@H]21	none (no result: CDK5 p35 inh, DYRK1A inh, Rtt109 HAT inh, SMARCA2 activ, dFosB activator)
Cc1noc(C)c1-c1ccc(C(=O)NC2CCCCC2)c2occc12	esBAF inh 53 (no result: CDK5 p35 inh, DYRK1A inh, Rtt109 HAT inh, dFosB activator)
COc1ccccc1C(=O)N1C[C@@H]2[C@H](c3ccccc31)[C@H](CO)N2CC1CCOCC1	none (no result: CDK5 p35 inh, DYRK1A inh, Rtt109 HAT inh, SMARCA2 activ, dFosB activator)
COc1ccc(NC(=O)/C=C/c2cccc(Br)c2)cn1	esBAF inh 67
O=C(O)c1cccc([N+](=O)[O-])c1C(=O)Nc1nc2ccccc2s1	none (no result: esBAF inh)
Cc1noc(C)c1NC(=O)Nc1ccc2c(c1)CC(=O)N([C@H](C)CO)C[C@@H](C)[C@H](CN(C)C(=O)Nc1ccc3c(c1)OCO3)O2	none (no result: CDK5 p35 inh, DYRK1A inh, Rtt109 HAT inh, SMARCA2 activ, dFosB activator)
CCCCOC(=O)N/N=C/C=C/c1ccccc1	esBAF inh 51
CCCNC(=O)N1[C@H](CO)[C@@H](c2ccccc2)[C@H]1CNC(=O)c1ccc(F)cc1	none (no result: CDK5 p35 inh, DYRK1A inh, Rtt109 HAT inh, SMARCA2 activ, dFosB activator)
CCCCCCCCCCCCCCCC[n+]1ccccc1	Rtt109 HAT inh 75!

High-throughput results deposited in PubChem BioAssay by several laboratories.
